Hits are enriched below; roughly 2.8% of the tested compounds scored in any of these assays.
Shn3 inh set2 – reduction of Shn3 3'UTR firefly luciferase signal, primary screen, Schnurri-3 inhibitor project, cell-based, Clone20 osteoblasts, set 2; Clone20 osteoblast Shn3 3'UTR firefly luciferase, 24 h; inhibition, % at 12.5 µM; 360,000 tested, 0.52% active; AID 588674, 2011;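 active = mean inhibition of at least 75% with every replicate also reaching 75%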
TRPM1 prom inh – inhibitors of MITF-dependent TRPM1 promoter reporter, primary screen, cell-based, SK-MEL-5, single point, luciferase. SK-MEL-5 TRPM1 promoter luciferase, 24 h. inhibition, % at 12.5 µM. 330,000 tested, 0.83% active;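 active = mean inhibition across replicates of 60% or more, whatever share of single replicates reaches that level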
HIF-2a block – HIF-2a reporter inhibitors, primary screen, luminescence, 786-0 RCC cells; 360,000 tested, 0.72% active; 786-0 RCC cells HIF-2a reporter, luciferase luminescence, overnight; inhibition, % at 18.8 µM;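 active = inhibition of the luminescence signal of 40% or more relative to plate controls, in a single-dose primary screen at 18.75 µM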
PAX8 reporter – inhibitors of PAX8-driven TPO luciferase reporter, primary screen, RMG-I cells, single concentration; 360,000 tested, 1.2% active; inhibition, % at 12.6 µM; AID 652154, 2013; SteadyGlo, 24 h;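 active = mean replicate inhibition at least 60% with every replicate also reaching 60%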;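 also: luciferase light reporting Pax8 driven TPO promoter activity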
EBV LMP1 NFkB – EBV LMP1-driven NF-kappaB luciferase reporter inhibitors, primary screen, cell-based, luminescence, single point; LMP1-induced NF-kappaB luciferase reporter cells; inhibition, % at 12.5 µM; 350,000 tested, 0.69% active; in the data active = inhibition above about 41%
Peg3 promoter – Peg3 promoter-driven luciferase inhibitors, primary screen, cell-based, HeLa, luciferase luminescence; HeLa PEG-Prom luciferase reporter, overnight; inhibition, % at 20 µM; 360,000 tested, 1.7% active; AID 588405, 2011;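 active = inhibition of at least 50% at 20 µM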
Of the large screens only hits and unclear results are named; the others gave an inactive call; ! = a repeat was not active.

O=C(Nc1cccc(N2C(=O)C=CC2=O)c1)c1cccs1	TRPM1 prom inh 73, PAX8 reporter 66, Peg3 promoter 92
C[C@@H]1CCCCO[C@@H](CN(C)S(=O)(=O)c2cccs2)[C@H](C)CN([C@@H](C)CO)C(=O)c2cc(NC(=O)c3ccccc3)ccc2O1	none (no result: Shn3 inh set2, TRPM1 prom inh, HIF-2a block, EBV LMP1 NFkB, Peg3 promoter)
CCCC(=O)NCCCc1nc2ccccc2[nH]1	EBV LMP1 NFkB 87
C[C@H]1CN([C@@H](C)CO)C(=O)c2cccc(NC(=O)C3CCOCC3)c2O[C@H]1CN(C)C	none (no result: Shn3 inh set2, TRPM1 prom inh, HIF-2a block, EBV LMP1 NFkB, Peg3 promoter)
N=c1c2c(-c3ccccc3)c(-c3ccccc3)n(Cc3ccco3)c2ncn1Cc1ccco1	TRPM1 prom inh 66, Peg3 promoter 105 (no result: PAX8 reporter)
CO[C@@H]1CN(C)C(=O)c2ccc(NC(C)=O)cc2OC[C@H](C)N(CC2CCCCC2)C[C@@H]1C	none (no result: Shn3 inh set2, TRPM1 prom inh, HIF-2a block, EBV LMP1 NFkB, Peg3 promoter)
C=CCSC1=NC(=O)/C(=C/c2cccs2)S1	Peg3 promoter 53 (no result: PAX8 reporter)
CN1CCN(CCCN2c3ccccc3Sc3ccc(Cl)cc32)CC1	Peg3 promoter 63
O=C(Nc1ccc2c(c1)OCCO2)c1ccc(NC(=O)C2CCCO2)cc1 (stereo not given)	HIF-2a block 58
N#C/C(C(=O)N1CCCC1)=C1/N=C(N)c2ccccc21	PAX8 reporter 108
O=C(Nc1ccc(C(F)(F)F)cc1)N[C@@H]1CC[C@H](CC(=O)N2CCCCC2)O[C@@H]1CO	none (no result: Shn3 inh set2, TRPM1 prom inh, HIF-2a block, EBV LMP1 NFkB, Peg3 promoter)
CCC(=O)N1N=C(c2cccs2)CC1c1ccc(C)cc1 (stereo not given)	none
CN(C)C(=O)C[C@H]1CC[C@@H](NC(=O)Nc2cccc(F)c2)[C@@H](CO)O1	none (no result: Shn3 inh set2, TRPM1 prom inh, HIF-2a block, EBV LMP1 NFkB, Peg3 promoter)
COc1cc(NS(=O)(=O)c2ccc(C)cc2)c2ncccc2c1	Shn3 inh set2 95, TRPM1 prom inh 74, Peg3 promoter 68 (no result: PAX8 reporter)
COc1cccc(-c2csc(N3CCN(C(=O)Nc4ccccc4Cl)CC3)n2)c1	none
O=C(CCN1CCOCC1)N1c2ccccc2Sc2ccc(Cl)cc21	none
CCc1cccc2c(C(=O)CN3C(=O)NC4(CCCCCC4)C3=O)c[nH]c12	PAX8 reporter 82
CCOC(=O)Cc1csc(NC(=O)Cc2ccc([N+](=O)[O-])cc2)n1	none
COC1=CC(=O)c2nc(Cl)ccc2C1=O	Shn3 inh set2 98, HIF-2a block 90, PAX8 reporter 107, Peg3 promoter 107 (no result: TRPM1 prom inh, EBV LMP1 NFkB)
CN(C)/C=C/C(=O)c1ccc(N2CCN(c3ncc(C(F)(F)F)cc3Cl)CC2)cc1	Peg3 promoter 73 (no result: PAX8 reporter)
CN1CCN(C(=O)c2ccc3c(c2)N(C)C(=O)/C(=C/c2cccc(Cl)c2)S3)CC1	none
C[C@@H]1CN([C@@H](C)CO)C(=O)Cc2cc(NC(=O)Cn3cnnn3)ccc2O[C@@H]1CN(C)S(=O)(=O)c1cccs1	none (no result: Shn3 inh set2, TRPM1 prom inh, HIF-2a block, EBV LMP1 NFkB, Peg3 promoter)
O=C(Nc1nc(-c2cccs2)cs1)c1ccc([N+](=O)[O-])o1	TRPM1 prom inh 86, PAX8 reporter 67
O=C(Nc1ccc(Cl)cc1)c1nc[nH]c1C(=O)NCCCCNC(=O)c1[nH]cnc1C(=O)Nc1ccc(Cl)cc1	Peg3 promoter 80
COCC(=O)Nc1ccc2c(c1)OC[C@H](C)N(C(=O)C1CCCC1)C[C@H](C)[C@H](OC)CN(C)C2=O	none (no result: Shn3 inh set2, TRPM1 prom inh, HIF-2a block, EBV LMP1 NFkB, Peg3 promoter)
CCSc1ncc(Cl)c(C(=O)Nc2ccccc2OC)n1	none
CO[C@H]1CN(C)C(=O)c2cc(NC(=O)C3CCCC3)ccc2OC[C@H](C)N(CCC(F)(F)F)C[C@@H]1C	none (no result: Shn3 inh set2, TRPM1 prom inh, HIF-2a block, EBV LMP1 NFkB, Peg3 promoter)
CCOC(=O)c1cc(-c2ccccc2C)nn1Cc1cc(C)no1	EBV LMP1 NFkB 58
Fc1ccc2[nH]c3c(N4CCc5ccccc5C4)ncnc3c2c1	Shn3 inh set2 87 (no result: TRPM1 prom inh, EBV LMP1 NFkB)
CN(C)c1ccc2cc(S(=O)(=O)O)cc(O)c2c1	none
CCCCn1c(=O)[nH]c(=O)c2c1ncn2Cc1ccco1	none (no result: PAX8 reporter)
Cc1ccc(N=C2C(=O)Nc3ccccc32)cc1	none
COc1ccc(NC(=O)Nc2ccc3c(c2)C(=O)N([C@H](C)CO)C[C@@H](C)[C@@H](CN(C)Cc2ccccc2)OCCCC[C@H](C)O3)cc1	none (no result: Shn3 inh set2, TRPM1 prom inh, HIF-2a block, EBV LMP1 NFkB, Peg3 promoter)
COc1ccc(-c2ccc3oc(-c4ccc(OC)cc4)c(C#CCO)c3c2)cc1	none
C[C@@H](NC(=O)c1nc[nH]c1C(=O)N[C@@H](Cc1ccccc1)C(=O)OC(C)(C)C)c1ccccc1	PAX8 reporter 95
COC(=O)C[C@H]1CC[C@@H]2[C@@H](COc3ccc(NC(=O)Cc4cccs4)cc3C(=O)N2C)O1	none (no result: Shn3 inh set2, TRPM1 prom inh, HIF-2a block, EBV LMP1 NFkB, Peg3 promoter)
C[C@@H]1CN([C@H](C)CO)S(=O)(=O)c2ccc(C#Cc3ccccc3F)cc2O[C@H]1CN(C)C(=O)Cc1ccncc1	none (no result: Shn3 inh set2, TRPM1 prom inh, HIF-2a block, EBV LMP1 NFkB, Peg3 promoter)
CCCCn1cnc2c(c(-c3ccccc3)c(-c3ccccc3)n2Cc2ccco2)c1=N	PAX8 reporter 100 (no result: TRPM1 prom inh, EBV LMP1 NFkB)
Cc1c(CCOC(=O)C2C3CC4CC(C3)CC2C4)sc[n+]1CC(=O)c1ccc(Br)cc1 (stereo not given)	TRPM1 prom inh 95!, Peg3 promoter 101
CN=c1scc(C)n1/N=C/c1ccc(O)cc1O	none (no result: PAX8 reporter)
COC(=O)CCn1nnc(-c2cccs2)n1	none (no result: PAX8 reporter)
O=C(Nc1ccc(Cl)c(Cl)c1)N[C@H]1CC[C@@H](CCn2cc(C3CCCC3)nn2)O[C@H]1CO	none (no result: Shn3 inh set2, TRPM1 prom inh, HIF-2a block, EBV LMP1 NFkB, Peg3 promoter)
COc1ccc(CNc2ncnc3c2[nH]c2ccccc23)cc1	Shn3 inh set2 89 (no result: TRPM1 prom inh, EBV LMP1 NFkB)
COc1ccc(S(=O)(=O)N(C)C[C@@H]2Oc3ccc(NC(=O)C4CCCCC4)cc3CC(=O)N([C@@H](C)CO)C[C@@H]2C)cc1	none (no result: Shn3 inh set2, TRPM1 prom inh, HIF-2a block, EBV LMP1 NFkB, Peg3 promoter)
C[C@H](NC(=O)C[C@@H]1CC[C@H](NC(=O)Nc2ccc3c(c2)OCO3)[C@@H](CO)O1)c1ccccc1	none (no result: Shn3 inh set2, TRPM1 prom inh, HIF-2a block, EBV LMP1 NFkB, Peg3 promoter)
O=C(Nc1ccc2oc(-c3cccnc3)nc2c1)c1ccc([N+](=O)[O-])o1	TRPM1 prom inh 71, Peg3 promoter 108
C[C@H](CO)N1C[C@H](C)[C@H](CN(C)CC2CCCCC2)Oc2ccc(NC(=O)CCN3CCOCC3)cc2C1=O	none (no result: Shn3 inh set2, TRPM1 prom inh, HIF-2a block, EBV LMP1 NFkB, Peg3 promoter)
Cc1ccnc2c1ccc1c(C)ccnc12	Shn3 inh set2 89.7, TRPM1 prom inh 77.4, EBV LMP1 NFkB 83.7 (no result: PAX8 reporter)
O=C(Nc1cccc(O)c1)c1cccc(S(=O)(=O)Nc2cccc(O)c2)c1	EBV LMP1 NFkB 49
CCOc1cc(/C=C2\CCC/C(=C\c3cc(Cl)c(O)c(OCC)c3)C2=O)cc(Cl)c1O	TRPM1 prom inh 71.6, HIF-2a block 89.3, Peg3 promoter 80.8 (no result: PAX8 reporter)
CC1CCN(CCc2nc3cc(NS(=O)(=O)c4ccccc4)ccc3n2C)CC1	PAX8 reporter 93
C[C@H](CO)N1C[C@H](C)[C@H](CN(C)C(=O)Nc2ccc(C(F)(F)F)cc2)Oc2c(NC(=O)Nc3cccc4ccccc34)cccc2C1=O	none (no result: Shn3 inh set2, TRPM1 prom inh, HIF-2a block, EBV LMP1 NFkB, Peg3 promoter)
